# Screening results (PubChem BioAssay)
# Hits are enriched below; roughly 1.6% of the tested compounds scored in any of these assays.
# KCNQ2 pot – potentiators of rat KCNQ2 potassium channel; O88943; B-score at 10 µM; 310,000 tested, 0.54% active; CHO-K1 KCNQ2, FluxOR thallium flux fluorescence; hits give high values;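 active = fluorescence ratio B-score at least 3 SD of library B-scores, with initial fluorescence B-score within 3 of them, cut at about 5.3 in these data; same plate scores as AID 2156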;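 note: B-score of peak minus minimum over baseline fluorescence ratio after K+ and Tl+ stimulus; positive B-score means potentiation of KCNQ2 with more thallium influx and brighter signal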
# Target sequence (O88943 whole entry, looked up): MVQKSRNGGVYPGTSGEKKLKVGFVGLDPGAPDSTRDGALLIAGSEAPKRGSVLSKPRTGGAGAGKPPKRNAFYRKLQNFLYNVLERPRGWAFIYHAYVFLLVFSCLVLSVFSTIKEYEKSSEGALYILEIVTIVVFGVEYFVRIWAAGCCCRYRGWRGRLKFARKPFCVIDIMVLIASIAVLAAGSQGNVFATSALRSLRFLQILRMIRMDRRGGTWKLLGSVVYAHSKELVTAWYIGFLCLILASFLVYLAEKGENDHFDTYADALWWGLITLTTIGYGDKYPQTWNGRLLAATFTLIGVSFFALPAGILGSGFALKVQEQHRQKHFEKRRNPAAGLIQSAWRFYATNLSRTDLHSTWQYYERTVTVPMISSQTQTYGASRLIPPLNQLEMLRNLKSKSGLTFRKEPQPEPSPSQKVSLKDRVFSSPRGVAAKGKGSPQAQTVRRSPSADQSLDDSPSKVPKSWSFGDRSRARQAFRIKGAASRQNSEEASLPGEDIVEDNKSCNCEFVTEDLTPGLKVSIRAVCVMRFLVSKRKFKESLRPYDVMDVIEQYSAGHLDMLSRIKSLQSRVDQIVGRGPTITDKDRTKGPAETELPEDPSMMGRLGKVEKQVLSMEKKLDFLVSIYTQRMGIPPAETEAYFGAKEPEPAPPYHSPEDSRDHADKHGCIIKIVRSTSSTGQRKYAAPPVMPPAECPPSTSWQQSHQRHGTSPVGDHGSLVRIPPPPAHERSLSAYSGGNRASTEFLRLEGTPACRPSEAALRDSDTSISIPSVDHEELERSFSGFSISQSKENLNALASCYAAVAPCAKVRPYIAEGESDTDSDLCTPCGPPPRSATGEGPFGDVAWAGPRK
# KCNQ2 inh – inhibitors of rat KCNQ2 potassium channel; O88943; CHO-K1 KCNQ2, FluxOR thallium flux, 20 min; hits give low values; B-score at 10 µM; 310,000 tested, 1.1% active;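 active = fluorescence ratio B-score at most minus 3 library SDs, with starting brightness B-score within 2 library SDs, cut at about -5.5 in these data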
# KCNQ2 block conf – confirmation of rat KCNQ2 potassium channel inhibitors; shares compounds with KCNQ2 inh; KCNQ2-expressing cells, thallium flux, inhibition; hits give low values; activity change, negative = inhibition, % at 10 µM; 1,000 tested, 57% active; AID 493025;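 note: 0% = vehicle wells and values are ratio percent relative to vehicle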
# KCNQ1 spec – human KCNQ1 activity in KCNQ2 inhibitor specificity screen; shares compounds with KCNQ2 inh; KCNQ1-expressing cells, FluxOR thallium flux fluorescence; hits give low values; activity change, negative = inhibition, % at 10 µM; 1,000 tested, 15% active; AID 493026;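 active = activity change at least 3 SD of negative controls below their mean in both duplicate wells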;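 note: CHO cells stably transfected with KCNQ1 and depolarized by potassium stimulus; peak minus minimum fluorescence over baseline after thallium addition; 0% = vehicle negative control and -100% = blank without thallium stimulus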
# CHO Tl ctr – activity in parental CHO cells lacking KCNQ2; shares compounds with KCNQ2 inh; thallium flux counter-screen; hits give low values; activity change, % at 10 µM; 1,000 tested, 14% active; AID 493029;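 note: 0% = vehicle negative controls with stimulus buffer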
# KCNQ2 patch conf – confirmation of rat KCNQ2 potassium channel inhibitors; shares compounds with KCNQ2 inh; KCNQ2-expressing cells, automated patch clamp current; calls only at 10 µM; 550 tested, 49% active
# An asterisk follows results filed as active; i = inactive; nt = no result given; + = active, no number. Unless noted, the rule behind the calls is not given here.
SMILES,KCNQ2 pot,KCNQ2 inh,KCNQ2 block conf,KCNQ1 spec,CHO Tl ctr,others
O=C(NC(=S)NNC(=O)c1ccccc1O)c1ccccc1,nt,i,nt,nt,nt,
CCCCOC(=O)c1ccc(NC(=O)c2c(N)n(C)c(=O)[nH]c2=O)cc1,0.51,i,nt,nt,nt,
COc1ccc(CCNC(=O)CSc2nnc(-c3ccccc3)c3ccccc23)cc1OC,nt,i,nt,nt,nt,
Cc1ccc(OCc2cc(C(=O)N(C)Cc3cnn(-c4ccccc4C)c3)no2)cn1,2.5,i,nt,nt,nt,
Cc1[nH]c2ccccc2c1C(=O)CSc1nc2ccccc2c(=O)n1CCCN1CCOCC1,nt,i,nt,nt,nt,
CCN(C(C)=O)c1ccc(Oc2nc(OC)cc(OC)n2)cc1,0.28,i,nt,nt,nt,
CN(CC(=O)Nc1ccc(F)c(F)c1F)C(=O)CCCSc1nc2ccccc2[nH]1,1.6,i,nt,nt,nt,
CC(/C=N/Nc1nc(N2CCCCC2)nc(N2CCCCC2)n1)=C\c1ccccc1,-8.2,-8.2*,-34%*,-34%*,-26%*,KCNQ2 patch conf=i
CCOC(=O)N1CCN(C(=O)CNC(=O)c2ccc(Cl)cc2)CC1,1.1,i,nt,nt,nt,
O=[N+]([O-])c1cccc(S(=O)(=O)[N-]c2nc3ccccc3nc2-n2cc[n+](Cc3ccccc3)c2)c1,1.1,i,nt,nt,nt,
C=CCn1c(NCc2c[nH]c3ccccc23)nc2ccccc21,-10,-10*,-30%*,i,i,KCNQ2 patch conf=+
CCN(CC)c1nc2c(c(=O)n(C)c(=O)n2C)n1CCCc1ccccc1,nt,i,nt,nt,nt,
Cc1ccnc(NC(=O)c2ccc(NS(=O)(=O)/C=C/c3ccccc3)cc2)c1,nt,i,nt,nt,nt,
Cc1ccc(/C=C(\C#N)C(=O)N2CCCC2)c(C)c1,nt,i,nt,nt,nt,
Cc1ccccc1CN1CCN(Cc2ccccc2C(F)(F)F)CC1,nt,i,nt,nt,nt,
O=C(NC1c2ccccc2-c2ccccc21)N1CCCCC1,-6.8,-6.8*,-25%*,i,i,KCNQ2 patch conf=+
CN(Cc1ccc(Br)cc1)CC(O)COc1cccc(Br)c1 (stereo not given),nt,i,nt,nt,nt,
COC(=O)C(NC(=O)CCc1nnc2ccc(N3CCCCC3)nn12)C(C)C (stereo not given),0.04,i,nt,nt,nt,
COc1cc2c(cc1NC(=O)c1ccc(C(C)(C)C)cc1)CCCC2,-7.2,-7.2*,i,i,i,
CN1c2ccccc2C(C)(C)C12C=Nc1c(cc(N3CCOCC3)c3ccccc13)O2 (stereo not given),nt,i,nt,nt,nt,
Cc1ccccc1CSCc1nc2ccccc2[nH]1,nt,i,nt,nt,nt,
COc1ccc(-c2[nH]ncc2-c2cnn(-c3ccccc3)c2)c(O)c1,-7.7,-7.7*,i,i,i,
CN(C)c1nc(NCc2ccccc2)nc(N/N=C/c2ccc(Cl)cc2Cl)n1,-8.8,-8.8*,i,i,i,
CCN(CC)C(=O)CSc1nc2ccccc2c(=O)n1CC,0.8,i,nt,nt,nt,
O=C(Nc1cc(Cl)ccc1N1CCCCC1)c1cccs1,nt,i,nt,nt,nt,
SMILES,KCNQ2 pot,KCNQ2 inh,KCNQ2 block conf,KCNQ1 spec,CHO Tl ctr,others
Cn1cc(S(=O)(=O)N2CCN(c3cccc(C(F)(F)F)c3)CC2)c(=O)n(C)c1=O,nt,i,nt,nt,nt,
Cc1cc(C)c(N=C2CCCN2Cc2ccccc2)c(C#N)c1,-8.8,-8.8*,-32%*,i,i,KCNQ2 patch conf=+
Cc1c(CCOC(=O)C23CC4(C)CC(C)(CC(C)(C4)C2)C3)sc[n+]1CC(=O)c1ccccc1,nt,i,nt,nt,nt,
O=C(CNC(=O)c1nc[nH]c1C(=O)N1CCNCC1)OCc1ccccc1,0.18,i,nt,nt,nt,
COc1ccc(N=N/C(=C\O)C(=O)c2cccs2)cc1,nt,i,nt,nt,nt,
CC(=O)Cn1c(CN2CCN(C(=O)c3ccco3)CC2)nc2c1c(=O)n(C)c(=O)n2C,nt,i,nt,nt,nt,
CCCn1c(SCC(=O)NCC)nc2sc3c(c2c1=O)CCC3,nt,i,nt,nt,nt,
Cc1ccccc1OCc1nnc(SCC(=O)O)n1-c1ccccc1,0.78,i,nt,nt,nt,
CCOC(=O)Cn1c(COc2ccccc2OC)[n+](C)c2ccccc21,0.52,i,nt,nt,nt,
O=C(O)C1Cc2c([nH]c3ccccc23)C(c2ccc3c(c2)OCO3)N1 (stereo not given),nt,i,nt,nt,nt,
Cc1nn(-c2ccccc2)c(C)c1NC(=O)COC(=O)Cc1cccc(C(F)(F)F)c1,0.6,i,nt,nt,nt,
COc1ccc(S(=O)(=O)N2Cc3ccccc3CC2C(=O)Nc2ccc3c(c2)OCO3)cc1 (stereo not given),nt,i,nt,nt,nt,
O=C(Nc1ccc2ccccc2c1)c1ccc(Cl)cc1Cl,0.71,i,nt,nt,nt,
CCCCN(C)Cc1cc(=O)oc2ccc3ccccc3c12,nt,i,nt,nt,nt,
CCCCCN(C(=O)CCC(=O)OC(C)C(=O)NC1CCCCC1)c1c(N)n(CCCC)c(=O)[nH]c1=O (stereo not given),nt,i,nt,nt,nt,
O=C(Nc1ccccc1N1CCCCC1)c1ncoc1-c1ccc(F)cc1,-7.1,-7.1*,i,i,i,
Cc1cccc(OCCCn2c(=O)sc3ccccc32)c1,nt,i,nt,nt,nt,
Brc1ccc(-c2csc3ncnc(-n4nnc5ccccc54)c23)cc1,0.95,i,nt,nt,nt,
Cc1ccc(S(=O)(=O)N(C)c2ccccc2C(=O)Nc2ccc(F)cc2F)cc1,-8.6,-8.6*,i,i,i,
CC1CC(C)(C)CC2(C1)NC(=O)N(CC(=O)N(Cc1ccccc1)c1ccccc1)C2=O (stereo not given),nt,i,nt,nt,nt,
Clc1ccc(CO/N=C/c2c(-c3ccccc3)nc3n2CCS3)c(Cl)c1,nt,i,nt,nt,nt,
COc1cccc(/C=C(/C(=O)OCC(=O)NC2CCCCCCC2)c2ccccc2)c1,-8.5,-8.5*,-16%*,i,i,KCNQ2 patch conf=i
COC(=O)/C(=C\C(=O)c1ccccc1)Nc1cccc(C(F)(F)F)c1,-7.8,-7.8*,i,i,i,
O=C(NCc1n[nH]c(=O)c2ccccc12)C1CC(=O)N(c2ccc(Cl)cc2)C1 (stereo not given),1.2,i,nt,nt,nt,
COc1ccccc1CNC(=O)COC(=O)c1ccc(C)c(S(=O)(=O)N2CCCCC2)c1,-8.4,-8.4*,-36%*,-39%*,-26%*,KCNQ2 patch conf=+
SMILES,KCNQ2 pot,KCNQ2 inh,KCNQ2 block conf,KCNQ1 spec,CHO Tl ctr,others
CC(C)CC(=O)Nc1ccc(Nc2ccccc2)cc1,1.6,i,nt,nt,nt,
CCN1CCN(c2cc(N3CCc4ccccc4C3)c(F)cc2[N+](=O)[O-])CC1,-6.9,-6.9*,-29%*,i,i,
Cc1sc(NC(=O)c2ccco2)c(C(c2cccnc2)N2CCN(c3ccc(F)cc3)CC2)c1C (stereo not given),-10,-10*,-29%*,i,i,KCNQ2 patch conf=i
Cc1ccc(S(=O)(=O)NNC(=O)c2ccc(NC(=O)C3CC3)cc2)cc1,1.2,i,nt,nt,nt,
COc1ccccc1CNCC(=O)N1CC(=O)Nc2ccccc21,nt,i,nt,nt,nt,
Cc1cc(C(=O)NCc2ccccc2Cl)c2ccccc2n1,-7.2,-7.2*,-22%*,i,i,KCNQ2 patch conf=i
O=C(NCC(c1ccco1)N1CCc2ccccc2C1)C(=O)Nc1ccc(F)cc1F (stereo not given),-6.7,-6.7*,-26%*,i,i,KCNQ2 patch conf=i
O=C(CN(CC1CCCO1)C(=O)CNS(=O)(=O)c1ccc(F)cc1)NCCc1ccccc1 (stereo not given),nt,i,nt,nt,nt,
